Measured values reported in PMC12864922, “TDP-43 directly inhibits mRNA accumulation in neurites through modulation of mRNA stability”.
Residue numbers refer to the chain shown, from its start. Over roughly 9,900 sequences, “r (bound/input frequency ratio)” has its median near 0.7; the highest 2% begin near 6.5. The sample as a whole holds a higher share of the highest values than the screen did.

B1: ENSMUSG00000004113.301|Cacna1b (ssRNA)
RNA: GGGAGUUCUACAGUCCGACGAUCGCUUCGAUAUCCGCAUGCUAAGGCACUCCUUGGUGUGGUCUCUCUGUUUUGAAACUUCUGAUGACUUCUUGGUGGCUUGUUGUCUUCUACCCCAUGUUUCUCACAGGAUCUGUGUGUGUGUGUGUGUGUGUGUGUGUGUGUGUGUGUGUGUGUGUUAGCAUGUGUGUAUUAGCGUGUGUGAGUGUGUGAGCAUGCACGAGUCAUAGGAGAUGCAGGUGUAUGUGUGUGGUGUGCAUAUGUGUAUGUGUGUGUGUGUGUGUGUGUGUGUAGGUGUGUUCAGCUCUUGCGGUCGCACUAGUGUGGAAUUCUCGGGUGUCAAGG
B2: ENSMUSG00000090935.77|Synj2bp|54:58 (ssRNA)
RNA: GGGAGUUCUACAGUCCGACGAUCGCUUCGAUAUCCGCAUGCUACUUUGUCAGCAUAGGCAGGAGUCCUUUAGGAUUUCUGCCUAUCAGUAAAAGAACAUACUAACCCAAGUUCUACCUUCAGUGGAUUAAAGUUUCAUUAAGUGAAAAUGGAAAGAAAGUAGAAUUACUUGGUAAGAGGCCAAAUGAGGAUACAGAGGCUGAAGAAGAUUGAAAGGAGCUAGUGUAAACAAACAAACAAACAAACAAACAAAAAACCAAACCCCAAAACAAAAACAAAAACAAAACAAAAUUGGAGAAAGCAGCUCUUGCGGUCGCACUAGUGUGGAAUUCUCGGGUGUCAAGG
B3: ENSMUSG00000090935.14|Synj2bp|150:154 (ssRNA)
RNA: GGGAGUUCUACAGUCCGACGAUCGCUUCGAUAUCCGCAUGCUAGAGAGCAGUCAGAUAUGAACGGACGGGUGGAUUAUUUAGUCACGGAGGAAGAGAUCAACCUGACGAGAGGACCUUCGGGUAAAUGGCCAAGAUCUGAAGAACCUGCUGCACCAAGAUGCUGUAGACCUCUUCCGUAAUGCGGGAUGUGCACACACCCUGAGAGUACAGCACAGGUUACCAGUGCAGAAUGGACCUAUAGUACAUCGAGGUGAAGGAGAGCCAAGUGGAGUUCCUGUAGCUAUGGUGCUGCUACCAGUGUUCUCUUGCGGUCGCACUAGUGUGGAAUUCUCGGGUGUCAAGG
B4: ENSMUSG00000090935.23|Synj2bp (ssRNA)
RNA: GGGAGUUCUACAGUCCGACGAUCGCUUCGAUAUCCGCAUGCUAUCAACCUGACGAGAGGACCUUCGGGUAAAUGGCCAAGAUCUGAAGAACCUGCUGCACCAAGAUGCUGUAGACCUCUUCCGUAAUGCGGGAUGUGCUGUGUCCCUGAGAGUACAGCACAGGUUACCAGUGCAGAAUGGACCUAUAGUACAUCGAGGUGAAGGAGAGCCAAGUGGAGUUCCUGUAGCUAUGGUGCUGCUACCAGUGUUUGCCCUCACCAUGGUAGCAGUUUGGGCCUUCGUGAGAUACCGAAAGCAGCUUUGCUCUUGCGGUCGCACUAGUGUGGAAUUCUCGGGUGUCAAGG
B5: ENSMUSG00000031028.306|Tub|133:137 (ssRNA)
RNA: GGGAGUUCUACAGUCCGACGAUCGCUUCGAUAUCCGCAUGCUAAUUGCCAUCAGAGAACCCUCAGCGAGGUAGCCUUUGUUUACAGUCUAGUUUCUAGAGGGCAGUAGGACUUCCAUGCUGGGGCUGGCCUAUCUCCUGAUGAAAGAUUACAGUGCCAUCUCCUUCCCAUAGUUCACACACUGCCCUCCCUCCCUGACUUUAUAGGGAGAAAUCUCCUGACAUUAGAGGUGAUAGAAACCAGAGCUUUAGUCUAGUCAGGCUGUUUCUCUGGGUUGACAAGUUUAAGGUUGAACAGGCUGAUUCUCUUGCGGUCGCACUAGUGUGGAAUUCUCGGGUGUCAAGG
B6: ENSMUSG00000004113.120|Cacna1b (ssRNA)
RNA: GGGAGUUCUACAGUCCGACGAUCGCUUCGAUAUCCGCAUGCUAGGGACUUUCUGAGCCUCGUGGAGAGUGUGGUUUGUCCAAAUGUGUGGCAUGGGAGAUAGGGUACCCCUGAAAGCAAGGAAAGGAGCCCAGCUGUGGCCUGGUAGCACCUGCCGGCACCAGUGAUCUCACGUCUCUUGUGGUCUUGGAGUCAAAUAGCACAUGUAUGUAGAGAUGCGCUCAAGGGCCUGCCUUUCACCUACACUGUCACCAUAACAGGGACCAAAUCUGGAGGAUGUCCUUGCUGUUGAUUCUGGUUUUCACUCUUGCGGUCGCACUAGUGUGGAAUUCUCGGGUGUCAAGG
B7: ENSMUSG00000061578.1213|Ksr2|85:89 (ssRNA)
RNA: GGGAGUUCUACAGUCCGACGAUCGCUUCGAUAUCCGCAUGCUAUCUCACACCCCUGUCCCCGUCCCCUCCACCCCCCGGCAGCAUGCUUCACUCUAUGAAUGAGCCGCUGGGAUAUUGACAUGGAGAACACAUGAUGGAAAAAGCCUCCACACCCAACAUAACUCUCCAGAGAGAUAUUGAAAGUGAUGGGCAGAGAGUCUGACAAUGACCCAGGGGUCAUUGUGAGUCCUAGGCUGAAUCUGUAAUGGGGUCCAAAGUGCAGGAGAGACUGCAUUCACCUUGUUGGUGGGGUGGGGCUUCUUCUCUUGCGGUCGCACUAGUGUGGAAUUCUCGGGUGUCAAGG
B8: ENSMUSG00000061578.1432|Ksr2|151:155;246:250 (ssRNA)
RNA: GGGAGUUCUACAGUCCGACGAUCGCUUCGAUAUCCGCAUGCUAGUCUCUCUCACUCAUUGCCAACAUGUUGCUGGGAAAGAAUAUUUGAUUUAGAUGCCAAUCAGGAAGGCAAGUAGGAUGGAUGGAUGAGUGAGUGGAUAGGUAGGUAUAUAAAUGGAUGGAUGGGUGAUGGAUGGGUAAAUGAAUGGAUAGCAUACUGAAUGAAUGGAUGAUGGAUGAAUGGAUGGGUAGGUGGGUAGAUAGGUAUAUGAAUGAAUGGAUGAAUGGAUGGGUGAAUGGAUGGAUAGCAUACUGAAUAAAUGCUCUUGCGGUCGCACUAGUGUGGAAUUCUCGGGUGUCAAGG
B9: ENSMUSG00000061578.1432|Ksr2 (ssRNA)
RNA: B8 RNA with C194G, A195U, U196A, A197U, C198G, C289G, A290U, U291A, A292U, C293G
B10: ENSMUSG00000061578.1431|Ksr2|157:161;252:256 (ssRNA)
RNA: GGGAGUUCUACAGUCCGACGAUCGCUUCGAUAUCCGCAUGCUACUCUCUGUCUCUCUCACUCAUUGCCAACAUGUUGCUGGGAAAGAAUAUUUGAUUUAGAUGCCAAUCAGGAAGGCAAGUAGGAUGGAUGGAUGAGUGAGUGGAUAGGUAGGUAUAUAAAUGGAUGGAUGGGUGAUGGAUGGGUAAAUGAAUGGAUAGCAUACUGAAUGAAUGGAUGAUGGAUGAAUGGAUGGGUAGGUGGGUAGAUAGGUAUAUGAAUGAAUGGAUGAAUGGAUGGGUGAAUGGAUGGAUAGCAUACUGAACUCUUGCGGUCGCACUAGUGUGGAAUUCUCGGGUGUCAAGG
B11: ENSMUSG00000061578.1430|Ksr2 (ssRNA)
RNA: GGGAGUUCUACAGUCCGACGAUCGCUUCGAUAUCCGCAUGCUAGUCUUGCUCUCUGUCUCUCUCACUCAUUGCCAACAUGUUGCUGGGAAAGAAUAUUUGAUUUAGAUGCCAAUCAGGAAGGCAAGUAGGAUGGAUGGAUGAGUGAGUGGAUAGGUAGGUAUAUAAAUGGAUGGAUGGGUGAUGGAUGGGUAAAUGAAUGGAUAGGUAUGUGAAUGAAUGGAUGAUGGAUGAAUGGAUGGGUAGGUGGGUAGAUAGGUAUAUGAAUGAAUGGAUGAAUGGAUGGGUGAAUGGAUGGAUAGGUACUCUUGCGGUCGCACUAGUGUGGAAUUCUCGGGUGUCAAGG
B12: ENSMUSG00000061578.1433|Ksr2 (ssRNA)
RNA: GGGAGUUCUACAGUCCGACGAUCGCUUCGAUAUCCGCAUGCUACUCACUCAUUGCCAACAUGUUGCUGGGAAAGAAUAUUUGAUUUAGAUGCCAAUCAGGAAGGCAAGUAGGAUGGAUGGAUGAGUGAGUGGAUAGGUAGGUAUAUAAAUGGAUGGAUGGGUGAUGGAUGGGUAAAUGAAUGGAUAGGUAUGUGAAUGAAUGGAUGAUGGAUGAAUGGAUGGGUAGGUGGGUAGAUAGGUAUAUGAAUGAAUGGAUGAAUGGAUGGGUGAAUGGAUGGAUAGGUAUGUGAAUAAAUGGAUGGACUCUUGCGGUCGCACUAGUGUGGAAUUCUCGGGUGUCAAGG
B13: ENSMUSG00000061578.1434|Ksr2|139:143;234:238 (ssRNA)
RNA: GGGAGUUCUACAGUCCGACGAUCGCUUCGAUAUCCGCAUGCUACAUUGCCAACAUGUUGCUGGGAAAGAAUAUUUGAUUUAGAUGCCAAUCAGGAAGGCAAGUAGGAUGGAUGGAUGAGUGAGUGGAUAGGUAGGUAUAUAAAUGGAUGGAUGGGUGAUGGAUGGGUAAAUGAAUGGAUAGCAUACUGAAUGAAUGGAUGAUGGAUGAAUGGAUGGGUAGGUGGGUAGAUAGGUAUAUGAAUGAAUGGAUGAAUGGAUGGGUGAAUGGAUGGAUAGCAUACUGAAUAAAUGGAUGGAUGGAUGCUCUUGCGGUCGCACUAGUGUGGAAUUCUCGGGUGUCAAGG
B14: ENSMUSG00000061578.1430|Ksr2|163:167 (ssRNA)
RNA: B11 RNA with G206C, U207A, A208U, U209A, G210C
B15: ENSMUSG00000061578.1433|Ksr2|145:149;240:244 (ssRNA)
RNA: B12 RNA with G188C, U189A, A190U, U191A, G192C, G283C, U284A, A285U, U286A, G287C
B16: ENSMUSG00000061578.1429|Ksr2 (ssRNA)
RNA: GGGAGUUCUACAGUCCGACGAUCGCUUCGAUAUCCGCAUGCUAAGAUCUGUCUUGCUCUCUGUCUCUCUCACUCAUUGCCAACAUGUUGCUGGGAAAGAAUAUUUGAUUUAGAUGCCAAUCAGGAAGGCAAGUAGGAUGGAUGGAUGAGUGAGUGGAUAGGUAGGUAUAUAAAUGGAUGGAUGGGUGAUGGAUGGGUAAAUGAAUGGAUAGGUAUGUGAAUGAAUGGAUGAUGGAUGAAUGGAUGGGUAGGUGGGUAGAUAGGUAUAUGAAUGAAUGGAUGAAUGGAUGGGUGAAUGGAUGGACUCUUGCGGUCGCACUAGUGUGGAAUUCUCGGGUGUCAAGG

These binders were tested against TDP-43 (Homo sapiens, UniProt Q13148 1-414) (assay: RNA Bind-n-Seq with designed 260-mer pool; 25 mM Tris-HCl, 150 mM KCl, 3 mM MgCl2, BSA (printed 500 mg/mL), 20 units/mL SUPERase IN; pH not stated; 500 nM RNA pool, 1 h, 4 C; TDP-43 5, 50, 500 nM; high values mean tight binding). Conditions: protein: recombinant; tags: SBP (GST cleaved off with PreScission; pGEX-GST-SBP).
Outline: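 Duplicate measurements used two independent batches of recombinant SBP-tagged TDP-43, which was captured on streptavidin beads at 5, 50 or 500 nM. The beads were incubated with 500 nM of an in vitro-transcribed 260-nt 3′ UTR oligo pool for 1 h at 4 °C in 25 mM Tris-HCl, 150 mM KCl, 3 mM MgCl2, BSA and SUPERase IN. After washing, biotin elution, reverse transcription, PCR amplification and sequencing, binding was expressed as R: each oligo's normalized read abundance in the bound sample over its abundance in input.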

Chain of TDP-43 (Q13148 whole entry): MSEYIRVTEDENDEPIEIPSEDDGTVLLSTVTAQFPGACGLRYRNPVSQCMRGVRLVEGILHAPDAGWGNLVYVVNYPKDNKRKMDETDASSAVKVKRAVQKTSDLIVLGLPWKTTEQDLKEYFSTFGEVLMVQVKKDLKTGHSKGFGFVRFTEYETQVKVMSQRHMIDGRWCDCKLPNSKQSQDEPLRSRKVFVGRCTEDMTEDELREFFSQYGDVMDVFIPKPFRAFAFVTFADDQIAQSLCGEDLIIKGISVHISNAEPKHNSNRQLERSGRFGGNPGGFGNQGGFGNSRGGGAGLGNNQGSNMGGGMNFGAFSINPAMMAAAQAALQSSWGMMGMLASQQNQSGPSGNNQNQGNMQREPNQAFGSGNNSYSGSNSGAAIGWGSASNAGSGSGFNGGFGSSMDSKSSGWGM

Row | Binder | binding signal
1 | B1 | 5.79 R (bound/input frequency ratio)
2 | B2 | 0.449 R (bound/input frequency ratio)
3 | B3 | 2.14 R (bound/input frequency ratio)
4 | B4 | 1.15 R (bound/input frequency ratio)
5 | B5 | 0.368 R (bound/input frequency ratio)
6 | B6 | 1.21 R (bound/input frequency ratio)
7 | B7 | 0.376 R (bound/input frequency ratio)
8 | B8 | 5.51 R (bound/input frequency ratio)
9 | B9 | 6.18 R (bound/input frequency ratio)
10 | B10 | 7.04 R (bound/input frequency ratio)
11 | B11 | 6.58 R (bound/input frequency ratio)
12 | B12 | 6.35 R (bound/input frequency ratio)
13 | B13 | 3.79 R (bound/input frequency ratio)
14 | B14 | 5.26 R (bound/input frequency ratio)
15 | B15 | 7.14 R (bound/input frequency ratio)
16 | B16 | 4.48 R (bound/input frequency ratio)
